Compound activity from PubChem.
Rows were chosen to be rich in hits. Some 3.5% of all compounds tested hit in one or more screens of this group.
14-3-3 Bad inh: disrupts binding of bovine 14-3-3 zeta to phospho-Bad peptide; TR-FRET 14-3-3zeta/Dy647-pBad peptide displacement, 1 h; inhibition, % at 21.7 µM; 0.71% of 220,000 active; AID 781;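 active means inhibition above about 70%, limit read from the data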
eIF4E 4G PPI: eIF4E/eIF4G interaction inhibition in translation initiation; TR-FRET eIF4E-eIF4GI(517-606) binding, 2 h; inhibition, % at 21.7 µM; 0.37% of 220,000 active; AID 782;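 active means inhibition above about 30%, limit read from the data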
Target sequence (P63073 whole entry, looked up): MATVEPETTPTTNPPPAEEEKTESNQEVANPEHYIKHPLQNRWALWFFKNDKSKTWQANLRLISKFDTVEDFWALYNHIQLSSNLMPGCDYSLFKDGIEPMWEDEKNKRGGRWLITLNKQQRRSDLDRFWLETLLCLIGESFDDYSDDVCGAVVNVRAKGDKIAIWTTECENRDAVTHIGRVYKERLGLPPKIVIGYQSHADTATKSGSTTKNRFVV
Target sequence (Q04637 whole entry, looked up): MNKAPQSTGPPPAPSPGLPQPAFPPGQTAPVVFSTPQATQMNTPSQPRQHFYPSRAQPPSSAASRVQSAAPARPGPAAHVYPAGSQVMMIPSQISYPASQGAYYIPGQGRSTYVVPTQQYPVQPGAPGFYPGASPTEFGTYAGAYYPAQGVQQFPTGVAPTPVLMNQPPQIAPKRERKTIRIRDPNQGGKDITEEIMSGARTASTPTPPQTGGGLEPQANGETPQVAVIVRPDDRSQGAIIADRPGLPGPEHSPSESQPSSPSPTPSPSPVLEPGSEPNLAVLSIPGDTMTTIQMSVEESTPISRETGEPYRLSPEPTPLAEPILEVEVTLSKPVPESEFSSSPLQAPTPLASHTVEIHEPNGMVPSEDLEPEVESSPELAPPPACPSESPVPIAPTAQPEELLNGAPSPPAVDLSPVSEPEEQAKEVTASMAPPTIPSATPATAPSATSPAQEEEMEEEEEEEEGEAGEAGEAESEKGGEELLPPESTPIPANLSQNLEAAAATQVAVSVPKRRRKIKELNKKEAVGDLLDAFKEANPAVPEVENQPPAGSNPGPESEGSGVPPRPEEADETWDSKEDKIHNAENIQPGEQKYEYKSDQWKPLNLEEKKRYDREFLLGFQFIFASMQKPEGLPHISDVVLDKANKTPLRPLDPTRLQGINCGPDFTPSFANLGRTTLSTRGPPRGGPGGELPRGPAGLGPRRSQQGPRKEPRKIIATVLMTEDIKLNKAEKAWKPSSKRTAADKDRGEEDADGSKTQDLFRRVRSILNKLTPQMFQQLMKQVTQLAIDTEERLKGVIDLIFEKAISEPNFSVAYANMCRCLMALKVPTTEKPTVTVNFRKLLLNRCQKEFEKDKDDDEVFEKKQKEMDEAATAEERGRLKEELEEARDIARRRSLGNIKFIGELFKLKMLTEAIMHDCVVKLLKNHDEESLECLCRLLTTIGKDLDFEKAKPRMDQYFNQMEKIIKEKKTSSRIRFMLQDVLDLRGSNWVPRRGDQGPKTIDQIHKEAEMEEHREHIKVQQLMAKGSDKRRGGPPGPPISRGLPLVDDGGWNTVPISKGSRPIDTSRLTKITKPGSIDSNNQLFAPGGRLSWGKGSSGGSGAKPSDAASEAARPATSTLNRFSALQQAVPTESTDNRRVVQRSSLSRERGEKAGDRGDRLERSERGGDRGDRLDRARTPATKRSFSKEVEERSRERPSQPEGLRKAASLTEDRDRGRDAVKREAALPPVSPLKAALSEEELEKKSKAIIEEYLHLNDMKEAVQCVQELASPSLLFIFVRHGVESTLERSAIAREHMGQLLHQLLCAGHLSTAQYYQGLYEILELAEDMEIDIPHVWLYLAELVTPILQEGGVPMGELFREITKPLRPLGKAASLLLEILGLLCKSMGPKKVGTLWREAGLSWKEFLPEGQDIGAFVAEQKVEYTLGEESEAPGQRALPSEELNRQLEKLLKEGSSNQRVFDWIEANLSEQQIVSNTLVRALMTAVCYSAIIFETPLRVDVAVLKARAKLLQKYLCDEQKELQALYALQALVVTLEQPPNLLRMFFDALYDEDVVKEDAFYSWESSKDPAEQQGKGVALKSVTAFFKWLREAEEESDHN
Hck Nef HTS: human Hck-Nef kinase inhibition; inhibition, % at 20 µM; 0.68% of 220,000 active; Recombinant Hck-YEEI plus Nef, Z-Lyte FRET kinase assay; P08631;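 active means Hck-Nef kinase inhibition above about 50%, limit read from the data; inactive means inhibition below that limit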
Mcl1-Bid inh: disrupts binding of human Mcl-1 to Bid peptide; TR-FRET Mcl-1/Bid-Dy647 peptide binding, 1536-well; inhibition, % at 21.7 µM; 0.97% of 220,000 active; AID 1021;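 active means compounds that cut the binding signal by more than half at the single screening dose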;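 further: His-tagged Mcl-1 with europium anti-His antibody binding Bid BH3 peptide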
Mcl-1 Bim block: disrupts Bim peptide binding to human Mcl-1; Q07820; Bead-based flow cytometry, Bim peptide-Mcl-1 binding; inhibition, % at 10 µM; 0.1% of 190,000 active; AID 1009; in the data active means inhibition above about 40%
Mcl1 Noxa PPI: disrupts binding of human Mcl-1 to Noxa peptide; Q07820; TR-FRET Mcl-1/Noxa peptide binding, 2 h; inhibition, % at 21.7 µM; 1.5% of 220,000 active;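 active means compounds that cut the protein-peptide binding signal by more than 50% relative to plate controls in a single-dose test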;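 further: His-tagged Mcl-1 with rhodamine Noxa BH3 peptide and terbium anti-His antibody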
Hck-Nef confirm: confirmation of Hck-Nef kinase inhibitors; shares compounds with Hck Nef HTS; Recombinant Hck-YEEI:Nef, Z-Lyte FRET kinase assay; calls only at 10 µM; 28% of 1,300 active; AID 463188;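 active means average inhibition of at least 50%, with Z-scores no higher than 3 in both the phospho-tyrosine peptide and fluorescence counterscreens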
A number is an active result; i = inactive; nt = no result shown; + = active, no number; [ ] = dose if it differs, or a comment.

SMILES	14-3-3 Bad inh	eIF4E 4G PPI	Hck Nef HTS	Mcl1-Bid inh	Mcl-1 Bim block	Mcl1 Noxa PPI	Hck-Nef confirm
Cc1ccc(C(=O)NC(C)c2nc3ccccc3n2CC(=O)Nc2c(C)cc(C)cc2C)cc1 (stereo not drawn)	i	i	57	i	nt	i	i
C/C(=C/CCC(C)[C@H]1CC[C@@]2(C)C3=C(CC[C@]12C)[C@@]1(C)CCC(=O)C(C)(C)[C@@H]1CC3)C(=O)O (stereo partly drawn)	i	i	100.4	i	i	i	+
COc1ccc(/C=N/Nc2nc(-c3ccc(C)cc3)c(NC(C)=O)s2)cc1	i	i	83.4	i	nt	i	i
NC(=O)COC(=O)c1c2c(nc3ccccc13)CCCC2	i	i	i	i	i	i	nt
COc1cc(NC(=S)Nc2cccc(C)n2)cc(OC)c1OC	i	i	97	i	i	i	i
COc1cccc2c(=O)c(SC(F)(F)C(F)C(F)(F)F)c(C)[nH]c12 (stereo not drawn)	i	i	i	i	i	i	nt
O=C(CN(C(=O)c1csnn1)c1cccc2c1CCCC2)NC1CCCC1	i	i	i	i	i	i	nt
OC1(c2ccc3c(c2)OCO3)CCN(Cc2ccc(F)cc2)CC1	i	i	i	i	nt	i	nt
O=C(CSc1cn(Cc2cccc(F)c2)c2ccccc12)NCc1ccc(F)cc1	i	i	i	62.2	i	i	nt
Oc1ccc(/C=N/NC(=S)Nc2cccnc2)c(O)c1O	72	58	100	i	nt	102	+
O=C(Cc1ccc(Cl)cc1)Nc1ccc(-c2nnc(-c3ccco3)o2)cc1	i	i	i	i	i	i	nt
CC1(C)Cc2ccccc2C(=NCCCC(=O)O)N1	i	i	i	i	i	i	nt
COc1ccc(N=C2NC(=O)/C(=C\C=C\c3ccco3)S2)cc1	i	i	88	i	i	82	+
CC(=O)Nc1sc(N/N=C/c2ccccc2)nc1-c1ccc(C)cc1	i	i	68.8	i	nt	i	i
S=c1[nH]nc(-c2ccc(Cl)cc2)n1/N=C/c1ccco1	i	i	i	i	nt	i	nt
CCOc1cc(/C=N/NC(=O)Nc2ccccc2)ccc1O	i	i	i	i	i	i	nt
CCOC(=O)CC1C(=O)NCCN1S(=O)(=O)c1ccccc1Cl (stereo not drawn)	i	i	i	i	i	i	nt
COc1ccc(C)cc1N(CC(=O)N/N=C/c1ccc2c(c1)OCO2)S(C)(=O)=O	i	i	i	i	i	i	nt
O=C1NC(=Nc2ccc(O)cc2)S/C1=C/c1ccco1	i	i	81	i	i	i	i
OCc1nc2ccccc2n1/N=C/c1cccs1	i	i	i	i	nt	i	nt
CC(C)N=c1scc(-c2ccco2)n1/N=C/c1ccc(O)c(O)c1	i	i	i	i	i	i	nt
COc1ccc(/C=N/Nc2nn3cnnc3c3ccccc23)cc1	i	i	i	i	nt	57	nt
Cc1cccc(NC(=O)CN(C)S(=O)(=O)c2cccc3nsnc23)c1C	i	i	i	i	i	i	nt
COc1ccc(Cn2c(-c3ccccc3)nc3c(c(=O)c4ccccc4n3C)c2=O)cc1	i	i	i	i	i	i	nt
CC1(c2ccccc2)CC(C)(C)N2C(=O)/C(=C3\SC(=S)NC3=O)c3cccc1c32 (stereo not drawn)	i	i	94	93	i	111	+
SMILES	14-3-3 Bad inh	eIF4E 4G PPI	Hck Nef HTS	Mcl1-Bid inh	Mcl-1 Bim block	Mcl1 Noxa PPI	Hck-Nef confirm
C=CCN=c1scc(-c2ccco2)n1/N=C/c1ccc(O)c(O)c1O	i	i	56	i	nt	84	i
C(=N\NCc1ccccc1)/c1ccc2nccnc2c1	i	i	68	i	nt	i	+
Cc1c(NS(=O)(=O)c2ccc(N(C)C3CCCCC3)c([N+](=O)[O-])c2)c(=O)n(-c2ccccc2)n1C	i	i	i	i	i	i	nt
COc1ccc(N/C=C(\C(C)=O)c2ccc(OC)c(OC)c2)cc1OC	i	i	i	i	i	i	nt
O=C1N=c2ccccc2=C1c1sc(=S)n(NC(=O)c2cccc(O)c2)c1O	i	i	i	i	i	i	nt
O=C(CSc1ncnc2c1cnn2CCO)Nc1cccc(C(F)(F)F)c1	i	i	i	i	i	i	nt
NS(=O)(=O)c1ccc(CCNC(=O)COC(=O)CC(c2ccccc2)c2ccccc2)cc1	i	i	i	i	i	i	nt
COC(=O)C(N)Cc1ccc(O)c(O)c1 (stereo not drawn)	i	i	i	i	i	i	nt
CCC(C)Nc1nc(N)c([N+](=O)[O-])c(Nc2ccccc2OC)n1 (stereo not drawn)	i	i	i	i	nt	i	nt
COc1cc2ncnc(NCc3ccco3)c2cc1OC	i	i	53	i	i	i	i
COc1ccc(C(=O)n2cc(C(=O)c3cc(C)ccc3O)cn2)cc1OC	i	i	67.3	i	i	i	+
OCC1CCCN(c2ncnc3scc(-c4ccccc4)c23)C1 (stereo not drawn)	i	i	i	i	i	i	nt
Cn1c(COc2ccc(Br)cc2)nnc1SC1CCc2ccccc2C1=O (stereo not drawn)	i	i	51	i	i	i	i
CC(=O)Nc1ccc(/C=N/Nc2nc3ccccc3s2)cc1	i	i	i	i	nt	i	nt
COc1ccc2c(c1)O[C@@H](c1cccc(C(F)(F)F)c1)[C@H](OC(=O)NCCc1ccc(OC)c(OC)c1)C2=O	i	i	i	i	i	i	nt
CCc1cc2c(C)cc(=O)oc2cc1OC(=O)C1CCCN1C(=O)OC(C)(C)C (stereo not drawn)	i	i	74.9	i	i	i	i
Nc1cc(C(=O)O)c(N)c2c1C(=O)c1ccccc1C2=O	i	i	62.0	i	nt	96.1	i
CC(/C=N/n1c(COc2ccccc2)n[nH]c1=S)=C\c1ccco1	i	i	50.0	i	nt	i	i
CC1(C)Cc2nc(N3CCCC3)c(C#N)cc2CO1	i	i	74	i	i	i	i
Nc1c(Cl)ncnc1N/N=C/c1ccc(O)cc1	i	i	52	i	nt	i	i
O=C(Cn1nnc(-c2ccccc2)n1)NCc1ccco1	i	i	i	i	i	i	nt
CCCSC1=N/C(=C\c2ccc([N+](=O)[O-])o2)C(=O)S1	i	i	51	i	i	79	i
CCC(C)NC(=O)COc1ccc(OCc2ccccc2)cc1 (stereo not drawn)	i	i	i	i	i	i	nt
N#CCCn1cc(C(=O)Nc2ccc([N+](=O)[O-])cc2)c(-c2cc3ccccc3o2)n1	i	i	i	i	i	i	nt
O=C(CSCc1ccc(Cl)cc1)Nc1ccc(-c2nnc(-c3ccccc3)o2)cc1	i	i	91.1	59.3	i	i	i
